Among all 400,000 compounds or so, about 13,000 (3.2%) were called active. Not shown: some 18% with an inconclusive outcome. The call rests on the fitted dose curve; in most records, active means well fitted cell-killing curve with a large enough effect; inconclusive means small, poorly fitted or top-dose-only effect, or effect the other way; inactive means flat fitted curve, though single readings scatter. What follows is part of a selection rich in actives, with near analogues and random picks from the rest. Where a call stands in place of a potency, no number is given.
Experiment: qHTS assay for MDR1-selective chemotherapeutics: Primary screen using the drug-selected MDR subline cells KB-V1; further: nearly all actives have a fitted effect of over 60% in size
Conditions: KB-V1 MDR cells viability, CellTiter-Glo, 72 h; series mostly up to 46.1 µM
Description: A prime difficulty in effectively treating cancer is the development of cellular resistance to multiple structurally unrelated anticancer drugs, a phenomenon known as multidrug resistance (MDR). […] Numerous strategies to overcome P-gp-mediated MDR have been explored, including the design of drugs that evade recognition and efflux, and development of inhibitors to block efflux and restore drug accumulation. […] An alternative approach is to exploit resistance by identifying drugs that target MDR cells over the non-resistant parental cells from which they were selected. […] The development of MDR1-selective agents represents a new strategy for resolving multidrug resistance, as it remains a long-standing clinical challenge for cancer chemotherapy.
Our goal is to identify compounds that selectively kill P-gp-expressing MDR cells. We will identify MDR1-selective compounds by comparing toxicity of compounds in the screening library against parental, drug-naive (KB-3-1) adenocarcinoma cells as well as their drug-selected MDR sub-line (KB-V1). The differential toxicity of compounds against these two cell lines will be used to identify MDR1-selective compounds, whose cytotoxicity is potentiated, rather than diminished, by P-gp expression. This assay will be utilized to conduct a quantitative high-throughput screen (qHTS) in collaboration with the NIH Chemical Genomics Center to identify selective agents, and probe hits arising from the screen will be validated using secondary assays and characterized through a well-established follow-up research program. This screen was run against the entire NCGC library collection of about 400,000 compounds.
NIH Molecular Libraries Probe Production Network [MLPCN]
NIH Chemical Genomics Center [NCGC]
PI: Michael Gottesman, National Cancer Institute, NIH
Briefly, 5 microL of media containing either KB-V1 cells (columns 1-2, 4-48) are dispensed into Greiner white, treated solid-bottom 1536-well assay plates (media-only control is added to column 3). Compounds are then transferred via Kalypsys pin tool equipped with 1536-pin array (10 nL slotted pins, V&P Scientific, San Diego, CA). Following addition of compound, the plates are incubated at 37 degrees C for 72 hours. CellTiter-Glo (2.5 µL/well) is then added, and the plates are read in a ViewLux reader (Perkin-Elmer, clear luminescence filter, 1 second exposure, 1x binning) following a 10 minute incubation. All cells are dispensed in DMEM phenol-red free media containing 10% FBS.
Library plates were screened starting from the lowest and proceeding to the highest concentration. Vehicle-only plates, with DMSO being pin-transferred to columns 5-48, will be inserted uniformly at the beginning and the end of each library in order to monitor and record any shifts in the background, which can be affected by reagent dispensers or loss in enzyme activity over time. Screening data will be corrected, normalized, and concentration-effect relationships will be derived by using publicly-available NCGC, NCATS curve fitting algorithms (http://ncgc.nih.gov/pub/openhts).
Potency means the concentration at half of the fitted maximal effect.

Which Potency does the source give for `O=C(NCc1ccccc1Cl)C1=Cc2cc(Br)ccc2OC1` here?
The Potency was “inactive”.

For `O=C(CSc1ncn[nH]1)Nc1nc2c(F)c(F)c(F)cc2s1`, which Potency is on record?
The Potency was “inactive”.

With `Cc1ccc(OCCCCN2CCCCC2)c(Br)c1` as the compound, how does the Potency read?
Its Potency is 16.4 µM (active).

With `CCn1c(SCC(=O)Nc2nccs2)nnc1-c1ccco1` as the compound, how does the Potency read?
The Potency was “inactive”.

Which Potency does the source give for `CN(CCO)C(=O)c1nc[nH]c1C(=O)N(C)Cc1ccccc1` here?
The Potency was “inactive”.

For `O=C(O)c1ccccc1-c1cccc2nncn12`, which Potency is on record?
Its Potency is “inactive”.

For `COc1cccc(N2CCN(C(=O)CCCCCn3c(=O)[nH]c4ccccc4c3=O)CC2)c1`, which Potency is on record?
The Potency was “inactive”.

For `CC1=C(C(=O)Nc2ccccc2)C(c2cccs2)C(C#N)=C(SCC#N)N1` (configuration not stated), which Potency is on record?
Its Potency is “inactive”.

With `COc1ccc(C2CC(=O)N(Cc3ccccc3C)c3c2c(C)nn3-c2nc(C)cc(C)n2)c(OC)c1` (configuration not stated) as the compound, how does the Potency read?
The Potency was “inactive”.

Which Potency does the source give for `CCc1ccc(-c2cc(C(=O)NCc3ccco3)c3ccccc3n2)s1` here?
The Potency was “inactive”.

With `O=C(CNCc1cccs1)Nc1cc(S(=O)(=O)N2CCCC2)ccc1Cl` as the compound, how does the Potency read?
The Potency was “inactive”.

Which Potency does the source give for `CCCCC(=O)N/N=C(\C)CC(=O)Nc1cc(Cl)ccc1OC` here?
Its Potency is “inactive”.

Which Potency does the source give for `CN1C(=O)C(CC(N)=O)N(NC(=O)c2ccc(Cl)cc2)C1=S` (configuration not stated) here?
Its Potency is “inactive”.

Which Potency does the source give for `COCCn1c(C)cc(C2=NNC(=Nc3ccc(F)cc3)SC2)c1C` here?
Its Potency is 10.3 µM (active).

Which Potency does the source give for `Brc1ccc2nc(-c3ccccc3)c(Cc3ccccc3)n2c1` here?
Its Potency is “inactive”.

For `Cc1ccc(Nc2c3c(nc4ccccc24)CCC3)cc1`, which Potency is on record?
Its Potency is 5.8 µM (active).

For `CC(Cc1cccs1)NC(=O)c1cccc(Cl)c1` (configuration not stated), which Potency is on record?
The Potency was “inactive”.

With `CC(=O)Nc1ccc(NC(=O)c2cc3sccc3n2Cc2ccc(F)cc2)cc1` as the compound, how does the Potency read?
The Potency was “inactive”.

For `Cc1ccc(Cn2c(=O)n(-c3ccc(C)cc3)c(=O)c3c2c2cc(C)ccc2n3C)cc1`, which Potency is on record?
Its Potency is “inactive”.

With `COc1ccc(CCNC(=O)C2CCCN(Cc3nc(-c4cccc(Cl)c4)oc3C)C2)cc1OC` (configuration not stated) as the compound, how does the Potency read?
The Potency was 5.8 µM (active).

With `CCOc1ccc(CCN2C(=O)C(=O)N([C@@H](CC(C)C)CN3CCC[C@H]3CN3C(=O)C(=O)NC[C@@H]3Cc3ccccc3)C[C@@H]2CC(C)C)cc1` as the compound, how does the Potency read?
Its Potency is “inactive”.

Which Potency does the source give for `COc1ccc(Cl)cc1NC(=O)CN(C)C(=O)c1cn(-c2ccccc2)nc1-c1cccs1` here?
The Potency was “inactive”.

For `COc1ccc(C(=O)NC2CC(C)(C)NC(C)(C)C2)cc1OC`, which Potency is on record?
The Potency was “inactive”.

Which Potency does the source give for `COc1cccc(-c2cnc(C(O)c3ccccc3OC)[nH]2)c1` (configuration not stated) here?
The Potency was “inactive”.

With `COc1ccc(-c2nc3cnccn3c2NC2CCCCC2)cc1-c1cccc(Cl)c1` as the compound, how does the Potency read?
The Potency was 14.6 µM (active).

With `OC[C@H]1O[C@@H](c2nc(-c3nc(-c4ccc(F)cc4)no3)cs2)[C@H](O)[C@@H](O)[C@H]1O` as the compound, how does the Potency read?
Its Potency is “inactive”.

With `CCN(CC)c1ccc(NC(=O)c2ccc(Cl)nc2)cc1` as the compound, how does the Potency read?
The Potency was 4.61 µM (active).

For `O=C(CSc1nc2cccc(F)c2c(=O)n1-c1ccccc1)Nc1ccc2c(c1)CCC2`, which Potency is on record?
Its Potency is “inactive”.

With `CCOc1ccc(CN(Cc2ccco2)S(=O)(=O)c2ccc(-n3cnnn3)c(OC)c2)cc1` as the compound, how does the Potency read?
The Potency was “inactive”.

With `C[C@H]1CN([C@@H](C)CO)C(=O)CCCn2cc(nn2)CO[C@@H]1CN(C)S(=O)(=O)c1ccc(-c2ccccc2)cc1` as the compound, how does the Potency read?
The Potency was “inactive”.

For `Oc1[nH]c2ccccc2c1N=Nc1c(F)c(F)c(F)c(F)c1F`, which Potency is on record?
Its Potency is “inactive”.

With `CC(=O)N1c2ccc(S(=O)(=O)N3CCCC(C(=O)Nc4cccc(Cl)c4)C3)cc2CC1C` (configuration not stated) as the compound, how does the Potency read?
Its Potency is “inactive”.

With `CC(C)c1nc2ccc(C(=O)O)cc2[nH]1` as the compound, how does the Potency read?
Its Potency is “inactive”.

For `O=C(NCc1ccc2c(c1)OCO2)c1sccc1Br`, which Potency is on record?
Its Potency is “inactive”.

For `O=c1oc2ccccc2cc1-c1cn(-c2ccccc2)c(=S)[nH]1`, which Potency is on record?
Its Potency is 5.8 µM (active).

For `CN(C)S(=O)(=O)c1ccc2oc(SCC(=O)Nc3ccccc3F)nc2c1`, which Potency is on record?
The Potency was “inactive”.

For `O=C(CCC(=O)N1CCN(S(=O)(=O)c2ccccc2)CC1)NC1CCCc2ccccc21` (configuration not stated), which Potency is on record?
The Potency was “inactive”.

For `Cc1ccc(S(=O)(=O)NCc2nc3ccccc3c(=O)n2N)cc1`, which Potency is on record?
The Potency was “inactive”.

With `O=C(C(=O)N1CCN(c2ccccc2)CC1)c1ccc2c(c1)OCO2` as the compound, how does the Potency read?
The Potency was “inactive”.

With `COc1cccc(CN(C)C(=O)CC[C@H]2O[C@@H](n3cnc4c(NC(=O)c5ccccc5)ncnc43)[C@H](O)[C@@H]2O)c1` as the compound, how does the Potency read?
The Potency was “inactive”.

For `COc1ccccc1N(CC(=O)Nc1ccccc1C(=O)N1CCCC1)S(C)(=O)=O`, which Potency is on record?
The Potency was “inactive”.

With `Cc1nn(CC(=O)Nc2ccc(N(C)C)cc2)c(C)c1[N+](=O)[O-]` as the compound, how does the Potency read?
The Potency was “inactive”.

For `O=C(COc1ccccc1C(=O)Nc1ccccc1)Nc1cccc(F)c1`, which Potency is on record?
Its Potency is “inactive”.

With `Cc1c(Cl)cccc1NC(=O)C1CCCN(C(=O)c2cnn(-c3ccccc3)c2-n2cccc2)C1` (configuration not stated) as the compound, how does the Potency read?
Its Potency is “inactive”.

For `COc1cccc(CNC(=O)CCC2CCCN(C(=O)c3cc(C)[nH]n3)C2)c1` (configuration not stated), which Potency is on record?
Its Potency is “inactive”.

For `O=C(c1c(F)cccc1F)N1CCN(S(=O)(=O)c2ccc3c(c2)OCCO3)CC1`, which Potency is on record?
Its Potency is “inactive”.

For `Cc1cc([N+](=O)[O-])ccc1NC1CCCC1`, which Potency is on record?
The Potency was 16.4 µM (active).

For `CCOC(=O)c1cccc(NC(=O)CCn2nnc3ccccc32)c1`, which Potency is on record?
The Potency was 8.2 µM (active).

Which Potency does the source give for `CCc1nc2ccc(C(=O)N3CCC(O)(Cc4ccccc4)CC3)cn2c1N(C)C(=O)Cc1ccccc1` here?
The Potency was “inactive”.

With `Cc1cccc(COc2ccccc2/C=N/Nc2ccc([N+](=O)[O-])cc2)c1` as the compound, how does the Potency read?
Its Potency is 16.4 µM (active).

For `Cc1ccc(OCc2cc(C(=O)N(C)CCc3ccccc3)no2)cc1C`, which Potency is on record?
The Potency was “inactive”.

For `COc1ccc(C(=O)NC2CC2)cc1OC1CCN(Cc2ccc(SC)cc2)CC1`, which Potency is on record?
The Potency was “inactive”.

With `COc1ccc(NC(C(=O)Nc2cccc(C(C)=O)c2)c2ccccc2)cc1` (configuration not stated) as the compound, how does the Potency read?
Its Potency is 4.61 µM (active).

For `COc1ccc(Cn2cc(C(=O)c3ccc(C)cc3)c(=O)c3cc(OC)c(OC)cc32)cc1`, which Potency is on record?
Its Potency is “inactive”.

With `Cc1cc(Br)cn2c(Cc3ccsc3)c(-c3ccc(C#N)cc3)nc12` as the compound, how does the Potency read?
Its Potency is “inactive”.

Which Potency does the source give for `C=CCn1c(SCc2csc(C)n2)nc2scc(-c3ccc(C)o3)c2c1=O` here?
The Potency was 11.6 µM (active).

With `CCOC(=O)c1c(C)[nH]c(C)c1S(=O)(=O)N1CCC(C(=O)Nc2ccc(C)c(Cl)c2)CC1` as the compound, how does the Potency read?
The Potency was “inactive”.

Which Potency does the source give for `Cc1ccc(OCCOc2cccc(/C=N/NC(N)=O)c2)cc1` here?
The Potency was “inactive”.

For `CCn1c(COc2c(C)cccc2C)nnc1SCc1nc2ccccc2c(=O)[nH]1`, which Potency is on record?
Its Potency is “inactive”.

With `CN(c1ccccc1)S(=O)(=O)c1ccc(C(=O)NCCc2ccccc2)cc1` as the compound, how does the Potency read?
The Potency was “inactive”.

With `CC(=O)Nc1cc(-c2cccc(CO)c2)cn2c(-c3cccc(C(F)(F)F)c3)cnc12` as the compound, how does the Potency read?
Its Potency is “inactive”.

Which Potency does the source give for `CS(=O)c1ccc(/C=C2\C=Cc3ccccc32)cc1` (configuration not stated) here?
Its Potency is “inactive”.
